{
  "source": "PubChem BioAssay (EPA / NIEHS)",
  "note": "Values joined by “and” are separate entries in the source; they are usually repeats but may differ in a detail not shown here. Identical values can stand only once. Active and inactive are the calls of the source. How the source made its calls: active means hit-call score of the fitted dose curve at least 0.9, where 1 is the maximum; inactive means score below 0.9.",
  "data": [
    {"read-out": "Monocyte Chemoattractant Protein-1 (MCP1), CCL2 (gene 6347)", "assay": "BSK_3C_MCP1: BioMAP Diversity Plus: 3C Assay for Monocyte Chemoattractant Protein-1 (MCP1) Biomarker Activity (AID 2283017)", "conditions": "primary human endothelial cells (HUVEC); actives raise or lower the signal", "method": "BSK_3C is a cell-based, multiplexed-readout assay that uses umbilical vein endothelium, a human vascular primary cell, with measurements taken at 24 hours after chemical dosing in a 96-well plate.BSK_3C_MCP1 is an assay component measured in the BSK_3C assay. It measures MCP-1 antibody related to regulation of gene expression using ELISA technology.Data from the assay component BSK_3C_MCP1 was analyzed into 1 assay endpoint. This assay endpoint, BSK_3C_MCP1, was analyzed with bidirectional fitting relative to DMSO as the negative control and baseline of activity. Using a type of binding reporter, gain or loss-of-signal activity can be used to understand changes in the signaling as they relate to the gene CCL2. Furthermore, this assay endpoint can be referred to as a primary readout, because this assay has produced multiple assay endpoints where this one serves a signaling function. To generalize the intended target to other relatable targets, this assay endpoint is annotated to the cytokine intended target family, where the subfamily is chemotactic factor.\nThe levels of cell surface (or secreted, indicated by the prefix \"s\") biomarker endpoints were measured by ELISA. Overt cytotoxicity to cells in confluent adherent cultures (all systems other than the BT system) was assessed by measuring total protein levels using sulforhodamine B (SRB) staining in parallel cultures at the time of biomarker measurements, indicated as SRB endpoints. For proliferation assays for adherent cell types, individual cell types are cultured at sub-confluence and relative cell numbers quantified by SRB staining at time points optimized for each system (48 h: 3C and CASM3C systems; 72 h: BT and HDF3CGF systems; 96 h: SAg system). SRB was performed by staining cells with 0.1% SRB after fixation with 10% TCA and reading wells at 560 nm.Viability and proliferation of PBMC (T cells) was quantified by Alamar Blue reduction for the SAg and BT systems. For PBMC viability (referred to as PBMC Cytotoxicity within the assay endpoint names), cells were plated (75,000/well in a 96-well plate) and then chemical samples added for 1 h before addition of activators, SEB and TSST-1 (20 ng/mL final concentration each). Cells were incubated for 90 h. Then, Alamar Blue (20 uL/well) (Invitrogen, Cat DAL1100) was added for 6 h, and the plates were read with a fluorescence microplate reader at 546/580 nm (excitation/emission). For PBMC proliferation, cells were plated and activated as above but incubated for only 16 h prior to addition of Alamar Blue. Plates were read after 6 h.", "values": [
      {"smiles": "CN(C)C(=O)Nc1ccc(Oc2ccc(Cl)cc2)cc1", "AC50": "3.97 µM (active)"},
      {"smiles": "CN(c1nccc(=O)[nH]1)C1CCN(c2nc3ccccc3n2Cc2ccc(F)cc2)CC1", "outcome": "inactive"},
      {"smiles": "CC(CN=Cc1ccccc1O)N=Cc1ccccc1O", "note": "(stereo not given)", "outcome": "inactive"},
      {"smiles": "C=C(C)C(=O)OCCOCCOCCOCCOC(=O)C(=C)C", "outcome": "inactive"},
      {"smiles": "CC(C=O)Cc1ccc(C(C)(C)C)cc1", "note": "(stereo not given)", "AC50": "30.6 µM (active)"},
      {"smiles": "CCCCOC(=O)CCCCCCCC(=O)OCCCC", "outcome": "inactive"},
      {"smiles": "O=C1OC2(c3ccccc31)c1ccc(O)c(Br)c1Oc1c2ccc(O)c1Br", "AC50": "20 µM (active)"},
      {"smiles": "CC=Cc1ccc(OCC)c(O)c1", "outcome": "inactive"},
      {"smiles": "O=C(Nc1ccc2c(O)c(N=Nc3ccc(N=Nc4ccc(S(=O)(=O)O)cc4)cc3)c(S(=O)(=O)O)cc2c1)c1ccccc1", "outcome": "inactive"},
      {"smiles": "CN(C)C(=S)SC(=S)N(C)C", "AC50": "31.4 µM (active)"},
      {"smiles": "CC(C)(C)CC(C)(C)c1ccc(OCCOCC[N+](C)(C)Cc2ccccc2)cc1", "AC50": "5 µM (active)"},
      {"smiles": "CC1(C)C2=CCCC(C)(C)[C@]23CC[C@H]1C3", "AC50": "30.4 µM (active)"},
      {"smiles": "O=C1OC[C@H](Cc2cccc(O)c2)[C@H]1Cc1cccc(O)c1", "outcome": "inactive"},
      {"smiles": "CCCCCCCCCCCCCCCC(=O)OC/C=C(C)/C=C/C=C(C)/C=C/C1=C(C)CCCC1(C)C", "AC50": "3.97 µM (active)"},
      {"smiles": "CCCCCCC(CO)CCCC", "note": "(stereo not given)", "outcome": "inactive"},
      {"smiles": "c1ccc(CCc2ccccc2)cc1", "AC50": "28.5 µM (active)"},
      {"smiles": "C=C(C)C(=O)OCCOCCOCCOC(=O)C(=C)C", "outcome": "inactive"},
      {"smiles": "Clc1cc(Cl)c(-c2c(Cl)c(Cl)cc(Cl)c2Cl)cc1Cl", "AC50": "16 µM (active)"},
      {"smiles": "c1ccc2cc(Nc3ccc(Nc4ccc5ccccc5c4)cc3)ccc2c1", "outcome": "inactive"},
      {"smiles": "CC(=O)c1c(C)c([N+](=O)[O-])c(C(C)(C)C)c([N+](=O)[O-])c1C", "outcome": "inactive"},
      {"smiles": "CCCCN(CCCC)C(=O)N(CCCC)CCCC", "AC50": "8.46 µM (active)"},
      {"smiles": "COc1ccc(CCN2CCC(Nc3nc4ccccc4n3Cc3ccc(F)cc3)CC2)cc1", "AC50": "3.54 µM (active)"},
      {"smiles": "COc1ccc(OC)c(N=Nc2c(O)ccc3ccccc23)c1", "AC50": "20 µM (active)"},
      {"smiles": "C[C@@H]1CCN(C(=O)[C@H](CCCN=C(N)N)NS(=O)(=O)c2cccc3c2NC[C@H](C)C3)[C@@H](C(=O)O)C1", "outcome": "inactive"},
      {"smiles": "CS(=O)(=O)c1ccc(C2=C(c3ccccc3)C(=O)OC2)cc1", "outcome": "inactive"},
      {"smiles": "Oc1c(Cl)cc(Cl)c(Cl)c1Cc1c(O)c(Cl)cc(Cl)c1Cl", "AC50": "32.6 µM (active)"},
      {"smiles": "CC(=O)Nc1ccc(C(=O)CCl)cc1", "AC50": "11.2 µM (active)"},
      {"smiles": "CCCCCC(C=O)=Cc1ccccc1", "AC50": "31.5 µM (active)"},
      {"smiles": "C1=CC2C3C=CC(C3)C2C1", "note": "(stereo not given)", "outcome": "inactive"},
      {"smiles": "CCC(C)c1cc([N+](=O)[O-])cc([N+](=O)[O-])c1OC(=O)OC(C)C", "note": "(stereo not given)", "AC50": "29.5 µM (active)"},
      {"smiles": "CCN(CC)C(=O)N(CC)CC", "outcome": "inactive"},
      {"smiles": "CSCCC=O", "outcome": "inactive"},
      {"smiles": "O=C1c2ccccc2C(=O)c2c(O)ccc(O)c21", "outcome": "inactive"},
      {"smiles": "CC(=O)C1(C)CC2=C(CCCC2(C)C)CC1C", "note": "(stereo not given)", "AC50": "11 µM (active)"},
      {"smiles": "Cc1cc(CCC(=O)OCCOCCOCCOC(=O)CCc2cc(C)c(O)c(C(C)(C)C)c2)cc(C(C)(C)C)c1O", "AC50": "17.8 µM (active)"},
      {"smiles": "CC(C)(N=C=O)c1cccc(C(C)(C)N=C=O)c1", "outcome": "inactive"},
      {"smiles": "O=CN1CCOCC1", "outcome": "inactive"},
      {"smiles": "C=C(C)C(=O)OCC(CC)(COC(=O)C(=C)C)COC(=O)C(=C)C", "outcome": "inactive"},
      {"smiles": "CC1(C)CCC[C@]2(C)[C@H]3CCO[C@]3(C)CC[C@@H]12", "AC50": "26.4 µM (active) and 34.5 µM (active)"},
      {"smiles": "IC(I)I", "outcome": "inactive"}
    ]}
  ]
}
